PAFAH2 FP inh: PAFAH2 (human) inhibition; actives 0.99% (n = 340,000); Q99487; inhibition, % at 3.39 µM; recombinant PAFAH2, FP-rhodamine activity probe, fluorescence polarization;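 active = inhibition above the mean over all tested compounds plus 3 SD, cut at about 30% in these data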;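 also: inhibitors block probe labeling of enzyme so polarization drops; 0% = enzyme with DMSO and 100% = wells lacking PAFAH2 protein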
pPAFAH FP inh: inhibitors of human plasma PAF acetylhydrolase (pPAFAH) | Q13093 | recombinant pPAFAH, FP-rhodamine probe fluorescence polarization | inhibition, % at 3.39 µM | actives 1.5% (n = 330,000) | AID 463082;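 active = inhibition above the mean inhibition across the screen plus 3 SD, cut at about 25% in these data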;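 also: inhibitors block binding of the rhodamine activity-based probe so polarization drops; 0% = enzyme with DMSO and 100% = wells lacking pPAFAH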
Fam108B inh: blocks mouse Fam108B hydrolase in RBBP9 counter-screen. recombinant Fam108B, FP-Rh probe fluorescence polarization. inhibition, % at 9.51 µM. actives 0.33% (n = 300,000). AID 1947;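 active = inhibition above the screen mean inhibition plus 3 SD, computed separately per campaign, cut at about 18% in these data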;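 also: inhibitors lower polarization as less probe binds the enzyme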
PAFAH1B3 inh: PAFAH1B3 (human) inhibition; actives 0.28% (n = 340,000); recombinant PAFAH1B3, FP-rhodamine probe, fluorescence polarization; inhibition, % at 3.39 µM;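 active = inhibition above the screen-wide average of all tested compounds plus 3 SD, cut at about 25% in these data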;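 also: 0% = enzyme with DMSO only and 100% = wells lacking PAFAH1B3 protein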
Target sequence (Q15102 whole entry, looked up): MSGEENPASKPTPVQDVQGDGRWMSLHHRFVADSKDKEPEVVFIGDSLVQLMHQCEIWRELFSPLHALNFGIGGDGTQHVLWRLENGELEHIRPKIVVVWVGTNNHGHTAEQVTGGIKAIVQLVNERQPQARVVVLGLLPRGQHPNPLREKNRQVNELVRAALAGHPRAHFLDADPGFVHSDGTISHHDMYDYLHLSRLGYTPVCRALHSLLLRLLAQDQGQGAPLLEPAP
PAFAH1B2 inh: PAFAH1B2 (human) inhibition. P68402. recombinant PAFAH1B2, FP-rhodamine activity probe, fluorescence polarization. inhibition, % at 3.39 µM. actives 1.2% (n = 340,000). AID 492953;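 active = inhibition above the mean of all tested compounds plus 3 SD, cut at about 24% in these data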;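 also: 0% = enzyme with DMSO and 100% = wells lacking PAFAH1B2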
PME-1 primary: PME-1 (human) inhibition | actives 0.53% (n = 320,000) | Q9Y570 | inhibition, % at 5.9 µM | recombinant PME-1, FP-Rh probe fluorescence polarization;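 active = inhibition above the campaign mean of all compounds plus 3 SD, cut at about 26% in these data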;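 also: competitive labeling of PME-1 active site by serine hydrolase directed probe; 0% = PME-1 with DMSO and 100% = wells lacking PME-1 enzyme; inhibitors block probe labeling so polarization falls and inhibition rises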
Target sequence (Q9Y570 whole entry, looked up): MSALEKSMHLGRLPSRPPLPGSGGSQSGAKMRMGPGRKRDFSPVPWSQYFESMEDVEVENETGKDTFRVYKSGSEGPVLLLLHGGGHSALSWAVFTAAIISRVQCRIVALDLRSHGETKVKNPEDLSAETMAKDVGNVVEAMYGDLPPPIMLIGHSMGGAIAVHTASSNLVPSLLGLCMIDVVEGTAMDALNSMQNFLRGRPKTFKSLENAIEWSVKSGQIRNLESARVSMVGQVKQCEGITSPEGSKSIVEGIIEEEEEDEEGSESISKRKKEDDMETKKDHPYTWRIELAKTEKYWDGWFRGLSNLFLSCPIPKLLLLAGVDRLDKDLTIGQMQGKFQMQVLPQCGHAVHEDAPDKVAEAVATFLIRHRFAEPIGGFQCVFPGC
Starred values were filed as active, the others as inactive; nt = no result given. A selection: hits, their analogues and other compounds. The true share with any hit is near 2.8%.

SMILES	PAFAH2 FP inh	pPAFAH FP inh	Fam108B inh	PAFAH1B3 inh	PAFAH1B2 inh	PME-1 primary
NC(=O)c1ncn([C@@H]2O[C@H](CNCc3cc(Cl)ccc3OCc3ccc(Cl)cc3)[C@@H](O)[C@H]2O)n1	13	nt	nt	4	28*	nt
O=C(Cc1ccc(S(=O)(=O)N2CCOCC2)s1)Nc1nc2c(s1)CCCC2	4	32*	6	6	-2	-7
O=C(COc1ccccc1[N+](=O)[O-])OCC(=O)c1ccc(Br)s1	13	26*	nt	1	2	nt
COc1ccc(CNC(=O)C(=O)NCC2OCCCN2S(=O)(=O)c2cccs2)cc1 (stereo not drawn)	5	9	-4	0	27*	3
COc1cccc(NC(=O)CN2C(=O)NC3(CCc4ccccc43)C2=O)c1 (stereo not drawn)	10	0	nt	-1	3	-1
O=C(Cc1coc2cc(O)ccc12)NNC(=O)c1cccs1	5	-3	nt	7	12	nt
O=C1c2cccc3c([N+](=O)[O-])ccc(c23)C(=O)N1c1nccs1	10	1	6	33*	14	15
Nc1nc(Sc2ccc([N+](=O)[O-])c3nonc23)c2[nH]cnc2n1	30*	nt	nt	38*	12	nt
Cc1ccc2[nH]c3c(N4CCc5ccccc5C4)ncnc3c2c1	6	13	14	9	4	30*
CC(C)(C)c1ccc(/C=C/C(=O)N2CCN(c3ncccn3)CC2)cc1	4	32*	-2	12	6	3
O=C1N[C@@H](Cc2ccccc2)C(=O)N2[C@H]1C[C@]1(Br)c3ccccc3N(S(=O)(=O)c3ccc(F)cc3)[C@H]21	-1	4	-4	3	7	0
Cc1ccc(NCC(O)C(O)C(O)CO)c(N=Nc2ccccc2)c1C (stereo not drawn)	3	21	1	9	6	52*
O=C(CCN1CCCO1)NC1CCCc2c1cnn2-c1ccccc1F (stereo not drawn)	-3	3	-1	4	2	-5
O=C(COc1ccccc1)N1CCN(S(=O)(=O)c2ccc(Cl)cc2)CC1	1	5	-3	-3	31*	3
O=C(COC(=O)CCc1ccccc1)Nc1ncc(Cl)cc1Cl	2	26*	0	8	4	-10
Nc1nnc(CSCc2ccc(Cl)cc2)s1	7	1	2	-7	28*	-5
O=C(Oc1ccc(/C=N/NC(=O)c2ccccn2)cc1)c1cccc(F)c1	-2	0	-1	-5	-1	3
CCCCCC(=O)Nc1ccc(C(=O)COC(=O)CN2C(=O)NC3(CCCC3)C2=O)cc1	3	4	1	16	7	-2
C[C@@H](C(=O)OCC(=O)c1ccc(F)c(F)c1)N1C(=O)C2CCCCC2C1=O (stereo partly drawn)	20	28*	nt	3	3	nt
CCc1ccc2[nH]c(=O)c(C3C(C#N)=C(N)Oc4c3ccc3cccnc43)cc2c1 (stereo not drawn)	5	43*	4	14	4	-2
Cc1cc(-c2ccccc2C(=O)O)on1	-7	0	1	-1	-3	0
Clc1cccc(Cl)c1COc1ccncc1	-5	1	-3	6	1	4
O=C(CCNS(=O)(=O)c1ccc(Br)cc1)NCCCSc1ccccc1	6	7	nt	1	26*	4
CCNC(=S)NNC(=O)c1ccccn1	-7	-2	3	10	7	-3
O=C(NNC(=S)Nc1ccccc1)c1cc(-c2cccnc2)nc2ccccc12	-1	24	4	9	8	1
SMILES	PAFAH2 FP inh	pPAFAH FP inh	Fam108B inh	PAFAH1B3 inh	PAFAH1B2 inh	PME-1 primary
Cc1ccc(-c2cc(-c3ccc(Cl)cc3)c(C#N)c(N)n2)o1	-2	25*	-3	1	8	0
O=C(CCCN1C(=O)/C(=C/c2ccccc2Cl)SC1=S)NNC(=O)c1cccnc1	10	7	3	-4	4	9
NC(=O)CN1C(=O)C(=O)N(Cc2ccc(Cl)cc2)C1=O	-3	2	6	1	1	1
N/C(=N/OC(=O)c1ccccc1Cl)c1ncc([N+](=O)[O-])s1	18	13	-1	11	26*	7
COc1cccc(/C=N/NC(=O)c2cccc3ccccc23)c1OC	-6	-2	-3	7	2	-5
N=c1c(S(=O)(=O)c2ccc(Br)cc2)cc2c(=O)n3ccccc3nc2n1CCN1CCOCC1	6	nt	nt	-4	41*	nt
CC(C)c1cc(NCCOCCO)n2c(nc3ccccc32)c1C#N	12	11	2	-3	3	1
CCCCNc1ccc2c3c(cccc13)C(=O)N(CCCC)C2=O	34*	nt	nt	31*	21	nt
N#Cc1c(N)sc(=S)c2c1CCN(Cc1ccccc1)C2	nt	40*	27*	nt	nt	32*
Cc1ccc(CNC(=O)Nc2ccc(Cl)cc2)cc1	-1	1	-2	0	65*	2
CC(=O)c1cccc(NC(=O)C(C)OC(=O)CCN=C2NS(=O)(=O)c3ccccc32)c1 (stereo not drawn)	106*	-7	-4	86*	106*	-7
CC(Oc1ccc(F)cc1)C(=O)Nc1cc(S(=O)(=O)N2CCCCC2)ccc1N1CCOCC1 (stereo not drawn)	7	5	-2	-1	0	13
CCOC(=O)NC(=O)CSc1nnnn1-c1ccccc1	7	-2	0	1	3	-12
CC(C)(C)c1ccc(OCCC(=O)OCC(=O)NCc2ccccc2)cc1	0	26*	2	-1	7	5
CCn1c(=O)c(=O)n(CC)c2cc(S(=O)(=O)Nc3ccc(C)cc3)ccc21	8	26*	3	4	0	11
Cc1ccc(Nc2nnc(SCC(=O)c3ccc(O)cc3O)s2)cc1	11	21	8	7	4	37*
O=C(CSc1nnnn1-c1cccc(F)c1)NC1CCCCC1	5	1	nt	0	-3	7
CS(=O)(=O)N1CCSC1c1ccc(Br)cc1 (stereo not drawn)	-2	2	-1	7	26*	-4
COC(=O)c1ccc(CNC(=O)COC(=O)c2ccccc2-c2ccccc2)cc1	0	7	2	8	5	10
COc1cccc(C(=O)Nc2ccc(NC(=O)C3CC=CCC3C(=O)O)cc2)c1 (stereo not drawn)	5	-12	-6	4	0	-2
COc1cccc(C(=O)OCC(=O)N2CCc3ccccc3C2)c1	18	4	nt	2	0	nt
O=C(NCC1CCCC(CNC(=O)Nc2ccc(Cl)cn2)C1)Nc1ccc(Cl)cn1 (stereo not drawn)	21	2	-7	-2	26*	-11
CC(=O)N1N=C(c2ccc(C)cc2)OC1c1ccc(Br)cc1 (stereo not drawn)	5	3	-5	-3	8	0
N#CCC(=O)Nc1ccc(C(=O)NNC(=O)CCN2CCN(c3ccccc3)CC2)cc1	0	11	nt	13	7	1
